Only a selection was taken, and hits are over-represented in it overall.
Methyltransferases: Primary Screen for Target Class Profiling of Small Molecule Inhibitors of Methyltransferases | purified enzyme, MTase-Glo SAH luminescence; stronger effect = lower value | AID 1745853, 2022 | calls only at 40 µM | actives 3.9% (n = 25,000); call rule not given here
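Each enzyme was reacted with SAM and its substrate, with compounds tested once at 40 uM; SAH formed was read by MTase-Glo luminescence.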
Active calls of the source: *; i = inactive; + = active, no number; ! = not confirmed by another sample. % is scaled to controls: 0 for no effect and ±100 for the full control effect.

SMILES	Methyltransferases
Fc1cccc(-c2nnn3c2nc(NCc2ccc4c(c2)OCO4)c2cc(Cl)ccc23)c1	i
CN(C)CCNC(=O)c1cccn2c(=O)c3cc4ccccc4cc3nc12	+
CC(C)c1ccc(CNC(=O)c2ccc3c(=O)nc4c(-c5cccc(F)c5)n[nH]n4c3c2)cc1	i
CCC1(C2CCN(C(=O)CCCc3ccccc3)CC2)NC(=O)N(CCc2scnc2C)C1=O (stereo not drawn)	i
COc1ccc(Cl)cc1S(=O)(=O)Nc1ccc2[nH]c(=O)[nH]c2c1	i
N.N.N.N.N.N.N.N.N.N.N.N.N.N.O.O.[Ru+4].[Ru+5].[Ru+5]	+
COc1ccc(CN2C(=O)c3c(-n4cccc4)c4cc(F)ccc4n3CC2(C)C(=O)NC2CCCCCC2)cc1 (stereo not drawn)	i
Cc1cc(N2CCOCC2)ccc1Nc1nc(NC2CCCCC2)c2[nH]cnc2n1	+
O=C(C[C@@H]1C[C@H]2O[C@H](CNC3CCOCC3)[C@@H](O)[C@H]2O1)N1CCC(F)(F)C1	i
Cc1ccccc1NC(=O)CSc1nnc2n(CCCOC(C)C)c(=O)c3ccccc3n12	i
CCCN1C(=O)c2c(-n3cccc3)c3cc(C)ccc3n2CC1(C)C(=O)NC1CCCC1 (stereo not drawn)	i
CCc1cc2c(cc3n2CC(C)(C(=O)NC2CCCCCC2)N(CCCN2CCCCC2)C3=O)s1 (stereo not drawn)	i
CC(C)NC(=O)c1ccnc(-c2cc(NC3CCCC3)nc3[nH]ccc23)c1	i
CC(=O)O[C@@H]1[C@@H](CO)O[C@@](CO)(O[C@H]2O[C@H](COC(=O)/C=C/c3ccccc3)[C@@H](O)[C@H](O)[C@H]2O)[C@H]1O	i
Cc1cc(Cl)ccc1OCC(=O)N[C@@H]1CCOC[C@H]1OCC(=O)O	i
CCCN1C(=O)c2cc(C(=O)NCc3ccc(N(C)C)cc3)nn2CC1(C)C(=O)NC1CCCC1 (stereo not drawn)	i
CSc1ccc(N2C(=O)c3ccccc3CC2(C)C(=O)NCc2ccccc2)cc1 (stereo not drawn)	i
CCCC1(CCC)CCC2(CCN(CCCN(CC)CC)C2)CC1	+
O=C(CCn1ccc2cc(S(=O)(=O)N3CCCC3)ccc21)NC1CCCC1	i
CCOC(=O)c1cc2n(n1)CC(C)(C(=O)NC1CCCCCC1)N(c1cc(OC)cc(OC)c1)C2=O (stereo not drawn)	i
C/C(=C\CCC(C(=O)O)C1CCC2(C)C3=C(CCC12C)C1(C)CCC(=O)C(C)(C)C1CC3)C(=O)O (stereo not drawn)	i
COc1ccc(NC(=O)Cn2nc3n(CCC(C)C)c(=O)c4ccccc4n3c2=O)cc1	i
CN(C)C/C=C/C(=O)Nc1ccc(C(=O)Nc2cccc(Nc3ncc(Cl)c(-c4c[nH]c5ccccc45)n3)c2)cc1	+
O=C1CN(Cc2cccc(Cl)c2)S(=O)(=O)c2ccccc2N1Cc1ccc(Cl)cc1	i
Cn1cc(CN2CCN(c3cnccn3)CC2)c(-c2ccc(C3CCCCC3)cc2)n1	i
SMILES	Methyltransferases
COc1ccccc1N1CCN(CCCCN2C(=O)c3ccccc3C2=O)CC1	i
COc1ccc2c(Oc3ccc(NC(=O)c4c(C)n(CC(C)(C)O)n(-c5ccccc5)c4=O)cc3F)ccnc2c1	+
COCCn1nc2n(c1=O)CCN(Cc1cccc(OC)n1)CC2	i
Cc1[nH]c(/C=C2\C(=O)Nc3ccc(S(=O)(=O)N(C)c4cccc(Cl)c4)cc32)c(C)c1C(=O)N1CCN(C)CC1	+
CC(C)n1nc(Cc2cccc3ccccc23)c2c(N)ncnc21	+
CC1=CC(=O)CC(C)(C)C1CCC(C)O[C@@H]1O[C@H](CO[C@@H]2OC[C@@H](O)[C@H](O)[C@H]2O)[C@@H](O)[C@H](O)[C@H]1O (stereo partly drawn)	+
CC(C)NC[C@H](O)COc1cccc2[nH]ccc12	i
Cc1ncccc1-c1nc2cc(C(=O)NCc3ccccc3F)ccc2o1	i
O=C(NC1CCCCC1)c1cc(-c2ccc(F)cc2)c2nncn2n1	i
COc1ccccc1-c1ccnc(N[C@H]2CO[C@H]3[C@@H]2OC[C@@H]3NS(=O)(=O)c2cccs2)n1	i
N#Cc1ccc(-c2csc(NN=C3CCCC3)n2)cc1	+!
CC1CC(C)CN(S(=O)(=O)c2ccc3c(c2)oc(=O)n3CC(=O)NCc2ccccc2)C1 (stereo not drawn)	i
CCCC1c2ccc(C)n2CCN1C(=O)NCc1ccc(C)cc1 (stereo not drawn)	i
CN1C[C@H](C(=O)Nc2ccncn2)C[C@H]1c1cccc(C(F)(F)F)c1	i
O=C(c1csc2nc(-c3ccc(F)cc3)cn12)N1C[C@H]2CC[C@@H](C1)N2	i
Nc1nc(NCc2ccc(N3CCCC3=O)cc2)cc(C2CC(O)C2)n1 (stereo not drawn)	i
COCCNC(=O)c1cc2n(n1)CC(C)(C(=O)NCc1ccccc1)N(C)C2=O (stereo not drawn)	i
COc1ccc(-n2[nH]c(=O)c3[nH]c4cc(Cl)ccc4c(=O)c3c2=O)c(C)c1	i

Screening data from PubChem BioAssay.
